Source: PubChem BioAssay AID504424 (National Center for Advancing Translational Sciences (NCATS), 2011)
Some of the results follow. Activity calls are given as the source filed them.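 The calls were made as follows: active = compounds that showed inhibition of Dyrk1a and received a fitted potency; inactive = compounds that showed no inhibition.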

target: Dual specificity tyrosine-phosphorylation-regulated kinase 1A (Homo sapiens) (UniProt Q13627); assay: Kinase Inhibition Study on Inhibitors of Dyrk1a (Reaction Biology data); details: Reaction Biology kinase assay, 10 uM ATP
Description: NIH Molecular Libraries Probe Production Centers Network [MLPCN] NIH Chemical Genomics Center [NCGC] MLPCN Grant: 1R03MH084827-01 Assay Submitter (PI): Tom Misteli NCGC Assay Overview: Alternative splicing of pre-mRNAs plays a major role in the regulation of eukaryotic gene expression. Alternative splicing is now thought to be one of the primary reasons for the complexity of higher organisms leading to an average of three protein isoforms per gene. Aberrant splicing can lead to a number of diseases and is known to play a role in rare genetic diseases such as progeria syndrome. Hutchinson-Gilford Progeria Syndrome (HGPS) is a pediatric premature aging disease caused by a spontaneous mutation in the lamin A/C (LMNA) gene due to a single point mutation in the lamin A gene effecting 1 in 4 million people. To identify both specific splicing modulators of the lamin A gene as well as general splicing modulators, a cell-based HTS assay was developed using a minigene reporter system (AIDs, 1459 & 1487). […] The Clk family is part of the CMGC group of protein kinases which includes Dyrks and are essential kinases found in all eukaryotes. […] This AID is to summarize the activity of these analogs in Dyrk1a.
All kinase reactions were performed using 10 uM ATP in the assay. 100% activity was taken from kinase reactions with DMSO alone (the vehicle used for compound stock solutions).

Potency, active:
CC(Nc1ncnc2ccc(-c3ccc4c(c3)OCO4)cc12)c1ccco1 (centres undefined) 5600 nM, c1coc(CCNc2ncnc3ccc(-c4ccc5c(c4)OCO5)cc23)c1 74 nM, CN(Cc1cncn1C)c1ncnc2ccc(-c3ccc4c(c3)OCO4)cc12 2450 nM, c1nc(N2CCOCC2)c2cc(-c3ccc4c(c3)OCO4)ccc2n1 723 nM
